Laboratory results taken from the supplement of paper PMC11732987, “Enantioselective OTUD7B fragment discovery through chemoproteomics screening and high-throughput optimisation” (Communications Chemistry, 2025).

Columns and labels:
Experiment in all cases: log2 ratio of Biotin-Ahx-Ub-VS probe labelling (fragment/DMSO); higher = less target engagement (more negative = stronger competition), active = hit call of the paper (q ≤ 0.05, log2 ratio ≤ -1)
Conditions in all cases: compound concentration: 200 uM; treatment time: 3 h
[1] = target: T1, OTUD6B (UniProt Q8N6M0)
T1 sequence (whole entry): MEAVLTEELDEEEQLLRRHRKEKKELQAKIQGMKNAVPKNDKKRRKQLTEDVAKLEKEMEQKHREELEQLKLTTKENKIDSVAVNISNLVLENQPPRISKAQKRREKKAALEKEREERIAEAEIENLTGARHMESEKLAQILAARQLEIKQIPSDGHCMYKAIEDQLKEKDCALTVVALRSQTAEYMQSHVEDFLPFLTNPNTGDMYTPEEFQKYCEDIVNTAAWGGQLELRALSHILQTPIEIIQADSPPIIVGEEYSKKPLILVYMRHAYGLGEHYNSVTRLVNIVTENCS
Procedure, shortened: (§1)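 Lysate from HEK293T cells, 495 µg per sample in Tris/CHAPS/IGEPAL buffer with protease inhibitors, was treated for 3 h in triplicate with fragment at 200 µM or vehicle. Biotin-Ahx-Ub-VS was next added at 0.5 µM final for 1 h. The labelled DUBs were enriched with NeutrAvidin, digested with LysC and trypsin, and run by diaPASEF LC-MS/MS, with values given as average log2 fragment/vehicle ratios by unpaired t-test on global-median-normalised Spectronaut quantities of proteins with ≥2 unique peptides.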

[2] = target: T2, OTUD7B (UniProt Q6GQQ9)
T2 sequence (whole entry): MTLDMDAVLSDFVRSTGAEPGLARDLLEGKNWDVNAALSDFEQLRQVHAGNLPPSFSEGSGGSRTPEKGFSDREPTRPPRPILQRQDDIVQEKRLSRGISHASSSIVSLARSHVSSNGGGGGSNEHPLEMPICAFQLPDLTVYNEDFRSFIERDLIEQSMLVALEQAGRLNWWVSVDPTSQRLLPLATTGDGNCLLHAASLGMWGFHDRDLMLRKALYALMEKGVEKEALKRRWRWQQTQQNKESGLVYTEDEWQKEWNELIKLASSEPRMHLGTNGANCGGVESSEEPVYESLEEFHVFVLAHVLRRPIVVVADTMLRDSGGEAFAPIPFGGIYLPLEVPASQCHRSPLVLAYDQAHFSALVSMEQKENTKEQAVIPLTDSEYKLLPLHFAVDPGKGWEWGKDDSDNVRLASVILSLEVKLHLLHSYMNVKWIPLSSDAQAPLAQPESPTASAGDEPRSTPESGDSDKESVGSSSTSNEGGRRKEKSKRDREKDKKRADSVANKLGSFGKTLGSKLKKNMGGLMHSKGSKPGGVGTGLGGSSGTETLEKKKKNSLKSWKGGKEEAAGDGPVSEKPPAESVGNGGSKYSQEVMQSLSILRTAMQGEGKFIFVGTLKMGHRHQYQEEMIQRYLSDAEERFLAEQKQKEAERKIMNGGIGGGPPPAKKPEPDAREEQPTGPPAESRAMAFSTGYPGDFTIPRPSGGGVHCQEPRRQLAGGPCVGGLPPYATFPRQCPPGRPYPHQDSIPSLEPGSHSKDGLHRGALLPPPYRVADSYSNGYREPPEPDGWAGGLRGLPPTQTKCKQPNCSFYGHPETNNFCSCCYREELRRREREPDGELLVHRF
Procedure, shortened: as §1

[3] = target: PRPF8 (UniProt Q6P2Q9)
Procedure, shortened: as §1

[4] = target: T3, PSMD7 (UniProt P51665)
T3 sequence (whole entry): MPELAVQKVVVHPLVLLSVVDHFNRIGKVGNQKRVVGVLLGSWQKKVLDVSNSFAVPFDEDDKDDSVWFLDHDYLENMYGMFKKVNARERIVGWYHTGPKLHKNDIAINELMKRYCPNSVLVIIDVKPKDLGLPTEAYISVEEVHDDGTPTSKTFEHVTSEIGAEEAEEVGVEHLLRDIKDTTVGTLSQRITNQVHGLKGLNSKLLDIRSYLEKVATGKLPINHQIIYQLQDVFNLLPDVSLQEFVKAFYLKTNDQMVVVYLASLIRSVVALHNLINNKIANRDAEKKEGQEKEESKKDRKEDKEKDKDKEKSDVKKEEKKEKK
Procedure, shortened: as §1

[5] = target: UCHL1 (UniProt P09936)
Procedure, shortened: as §1

[6] = target: T4, UCHL3 (UniProt P15374)
T4 sequence (whole entry): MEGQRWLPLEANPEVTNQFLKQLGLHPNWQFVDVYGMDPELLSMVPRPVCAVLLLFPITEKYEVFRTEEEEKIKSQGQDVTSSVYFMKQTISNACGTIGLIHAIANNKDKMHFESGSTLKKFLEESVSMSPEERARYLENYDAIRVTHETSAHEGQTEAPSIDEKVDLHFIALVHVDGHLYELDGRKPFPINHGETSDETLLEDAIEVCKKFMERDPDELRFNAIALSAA
Procedure, shortened: as §1

[7] = target: T5, UCHL5 (UniProt Q9Y5K5)
T5 sequence (whole entry): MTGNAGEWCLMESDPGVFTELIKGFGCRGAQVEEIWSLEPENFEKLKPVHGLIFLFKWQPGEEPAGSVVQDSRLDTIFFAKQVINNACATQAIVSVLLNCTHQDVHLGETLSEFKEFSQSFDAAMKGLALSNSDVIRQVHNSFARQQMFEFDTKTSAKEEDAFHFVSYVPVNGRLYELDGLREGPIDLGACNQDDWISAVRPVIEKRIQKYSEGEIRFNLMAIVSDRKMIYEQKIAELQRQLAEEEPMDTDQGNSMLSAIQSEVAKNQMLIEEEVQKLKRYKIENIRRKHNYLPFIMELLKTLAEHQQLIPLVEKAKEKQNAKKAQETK
Procedure, shortened: as §1

[8] = target: USP10 (UniProt Q14694)
Procedure, shortened: as §1

[9] = target: T6, USP15 (UniProt Q9Y4E8)
T6 sequence (whole entry): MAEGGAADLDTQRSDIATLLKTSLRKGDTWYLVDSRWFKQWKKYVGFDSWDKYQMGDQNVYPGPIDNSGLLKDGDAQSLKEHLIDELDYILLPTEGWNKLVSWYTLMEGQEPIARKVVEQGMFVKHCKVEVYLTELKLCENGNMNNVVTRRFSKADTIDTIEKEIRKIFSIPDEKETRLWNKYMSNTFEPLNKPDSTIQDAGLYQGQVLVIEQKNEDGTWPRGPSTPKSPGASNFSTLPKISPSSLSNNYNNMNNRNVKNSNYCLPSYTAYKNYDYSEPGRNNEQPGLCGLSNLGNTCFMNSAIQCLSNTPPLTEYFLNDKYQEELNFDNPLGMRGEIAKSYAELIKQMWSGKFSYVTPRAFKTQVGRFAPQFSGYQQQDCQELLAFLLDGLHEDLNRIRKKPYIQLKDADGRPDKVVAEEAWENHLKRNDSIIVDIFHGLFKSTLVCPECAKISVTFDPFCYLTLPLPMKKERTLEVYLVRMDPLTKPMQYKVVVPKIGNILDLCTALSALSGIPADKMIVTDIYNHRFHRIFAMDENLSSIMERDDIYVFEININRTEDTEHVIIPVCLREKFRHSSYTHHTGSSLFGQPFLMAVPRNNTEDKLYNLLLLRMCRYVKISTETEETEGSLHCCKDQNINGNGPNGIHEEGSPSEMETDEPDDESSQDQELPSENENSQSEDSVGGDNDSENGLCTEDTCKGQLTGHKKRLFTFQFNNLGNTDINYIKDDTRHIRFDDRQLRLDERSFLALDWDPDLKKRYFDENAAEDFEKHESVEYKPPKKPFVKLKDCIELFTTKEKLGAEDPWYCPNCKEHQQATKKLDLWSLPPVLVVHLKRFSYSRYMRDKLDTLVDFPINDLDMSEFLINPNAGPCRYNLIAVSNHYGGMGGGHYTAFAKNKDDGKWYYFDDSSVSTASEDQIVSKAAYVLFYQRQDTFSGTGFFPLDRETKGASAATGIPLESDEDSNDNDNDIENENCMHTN
Procedure, shortened: as §1

[10] = target: USP16 (UniProt Q9Y5T5)
Procedure, shortened: as §1

Measured: log2 ratio of Biotin-Ahx-Ub-VS probe labelling

USP16, sequence (Q9Y5T5 whole entry, looked up): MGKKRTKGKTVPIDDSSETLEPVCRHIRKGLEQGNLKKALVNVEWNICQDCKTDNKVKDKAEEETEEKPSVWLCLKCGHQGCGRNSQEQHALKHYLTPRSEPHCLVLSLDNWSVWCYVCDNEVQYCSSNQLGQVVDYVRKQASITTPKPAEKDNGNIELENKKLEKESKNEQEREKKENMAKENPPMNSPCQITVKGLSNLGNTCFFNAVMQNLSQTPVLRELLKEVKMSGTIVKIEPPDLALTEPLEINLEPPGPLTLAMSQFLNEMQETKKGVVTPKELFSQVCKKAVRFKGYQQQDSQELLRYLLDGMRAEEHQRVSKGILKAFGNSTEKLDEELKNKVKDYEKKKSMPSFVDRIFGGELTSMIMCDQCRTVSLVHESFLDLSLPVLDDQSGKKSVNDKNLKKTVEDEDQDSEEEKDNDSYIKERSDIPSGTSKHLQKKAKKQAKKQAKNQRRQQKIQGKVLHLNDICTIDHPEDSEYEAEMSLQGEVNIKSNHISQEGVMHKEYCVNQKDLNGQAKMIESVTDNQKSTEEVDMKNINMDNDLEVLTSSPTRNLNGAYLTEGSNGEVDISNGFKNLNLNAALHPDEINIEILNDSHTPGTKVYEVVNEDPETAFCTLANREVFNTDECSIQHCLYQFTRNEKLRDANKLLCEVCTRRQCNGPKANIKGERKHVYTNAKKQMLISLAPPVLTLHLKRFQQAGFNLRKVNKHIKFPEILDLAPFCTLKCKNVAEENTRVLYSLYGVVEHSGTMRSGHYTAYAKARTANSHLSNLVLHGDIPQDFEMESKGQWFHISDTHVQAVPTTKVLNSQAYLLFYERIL
UCHL1, sequence (P09936 whole entry, looked up): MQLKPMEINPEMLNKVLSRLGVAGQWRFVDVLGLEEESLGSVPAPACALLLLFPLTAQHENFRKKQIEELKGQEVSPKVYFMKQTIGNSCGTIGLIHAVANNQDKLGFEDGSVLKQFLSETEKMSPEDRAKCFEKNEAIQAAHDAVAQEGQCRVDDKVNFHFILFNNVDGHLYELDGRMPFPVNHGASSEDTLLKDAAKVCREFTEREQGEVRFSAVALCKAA
USP10, sequence (Q14694 whole entry): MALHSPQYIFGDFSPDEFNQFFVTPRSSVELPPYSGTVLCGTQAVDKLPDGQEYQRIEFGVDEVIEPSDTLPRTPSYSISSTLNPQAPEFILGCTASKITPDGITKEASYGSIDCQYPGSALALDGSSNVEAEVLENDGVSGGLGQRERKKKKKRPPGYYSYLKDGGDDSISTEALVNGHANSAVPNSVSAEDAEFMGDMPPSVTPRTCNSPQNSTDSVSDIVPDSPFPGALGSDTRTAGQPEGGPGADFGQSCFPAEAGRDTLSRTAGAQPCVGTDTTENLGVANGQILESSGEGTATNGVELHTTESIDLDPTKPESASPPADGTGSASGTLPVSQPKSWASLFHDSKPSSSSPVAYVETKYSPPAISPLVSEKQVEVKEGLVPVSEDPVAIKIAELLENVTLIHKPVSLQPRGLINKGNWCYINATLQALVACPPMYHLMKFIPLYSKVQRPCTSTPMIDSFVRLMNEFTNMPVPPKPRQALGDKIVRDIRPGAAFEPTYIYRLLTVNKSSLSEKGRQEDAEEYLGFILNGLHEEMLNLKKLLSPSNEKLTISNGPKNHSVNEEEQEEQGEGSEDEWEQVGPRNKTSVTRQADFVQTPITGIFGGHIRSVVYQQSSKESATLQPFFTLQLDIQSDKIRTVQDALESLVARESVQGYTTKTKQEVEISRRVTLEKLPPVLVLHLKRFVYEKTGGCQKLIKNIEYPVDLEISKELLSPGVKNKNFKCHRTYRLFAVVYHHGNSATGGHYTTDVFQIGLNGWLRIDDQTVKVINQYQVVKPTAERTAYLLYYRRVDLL

Cl.O=C(CN1CCN(C(=O)CCl)CC1)Nc1ccc(F)cc1
inactive: [1] 0.226 | [2] 0.0571 | [3] 0.0678 | [4] 0.149 | [6] 0.501 | [7] -0.0699 | [8] -0.0791 | [9] -0.113 | [10] 0.138
active: [5] -1.2
